Experimental findings from PubChem BioAssay are described below.

Assay [1] can be described thus: viability loss with induced miR-34 in A549 – imaging, A549 dox-inducible miR-34, nuclei and caspase counts, primary screen (AID 1347080). The conditions noted are these: A549 miR-34 inducible, Hoechst nuclei count, 48 h.
Assay [2] is described as follows: MELAS cybrid and Rieske KO viability enhancers – cell-based, MELAS cybrids, Rieske KO mouse fibroblasts, CellTiter-Glo, primary screen (AID 1508586;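 active means mean z-score across replicates of 1.96 or higher in either the MELAS or the Rieske mutant cell line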;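 further: z relative to plate mean and SD of compound and empty wells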). To be noted: low glucose.
Assay [3] is described as follows: compounds altering viability of human ES cells (AID 493140; call rule not given here;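 further: cells exposed to compounds for four days before counting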). The conditions noted are these: human embryonic stem cell survival screen; stronger effect = higher value.
The nature of assay [4]: P. berghei load reduction in hepatocytes – cell-based, HepG2, luciferase luminescence, HepG2 viability, primary screen (AID 624349; in the data active means parasite load remaining mostly below about 12%, no sharp cut-off; inactive means mostly above about 10%;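 further: 100% = mean of DMSO negative control wells on the same plate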). To be noted: P. berghei liver stage in HepG2, luciferase luminescence, concentration not given here; parasite load remaining: stronger effect = lower value; viability: measured here: HepG2 viability without parasites.
A short description of assay [5]: galactose survival enhancers in mitochondrial complex I cybrids – cell-based, galactose medium, ATP luminescence, primary screen (AID 1645843;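 active means z-score of at least 1.8 in each of two replicates, scored against plate mean and spread of sample wells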;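 further: positive z means more ATP and so rescue of galactose-driven cybrid death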). To be noted: complex I mutant cybrid cells, 72 h, stronger effect = higher value.
For assay [6], the target named is NAD(+) hydrolase SARM1 (Homo sapiens) (UniProt Q6SZW1). As to the kind of experiment: blocking NAD cleavage by SARM1 SAM-TIR – cell lysate, NAD-Glo luminescence (AID 1508614;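 active means compound whose remaining NAD level is above about 45 nM, limit read from the data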). The conditions noted are these: SAM-TIR HEK293T lysate NADase, at 1 µM, stronger effect = higher value.
The target in assay [7] is Mitogen-activated protein kinase 7 (Homo sapiens) (UniProt Q13164). Description: Gal4-ERK5 driven luciferase induction – cell-based, HTS, primary screen (AID 1508626;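 active means luciferase signal above three times the same-plate solvent-only control wells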;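 further: luciferase driven by Gal4-ERK5 fusion binding five Gal4 sites before minimal TATA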). To be noted: HeLa Gal4-ERK5 transactivation, 18 h, at 5 µM, stronger effect = higher value.
[8] abbreviates: measured here: relative caspase fold change +Dox/-Dox.
Where [9] appears, read: measured here: total cells with miR-34 induction, stronger effect = lower value.
Setting [10] is: measured here: total cells without miR-34 induction.
Where [11] appears, read: MELAS cybrid survival, CellTiter-Glo 48 h, stronger effect = higher value.
Where [12] appears, read: Rieske KO mouse fibroblast survival, CellTiter-Glo 72 h.
Where [13] appears, read: stronger effect = lower value, cell number ratio, induced over uninduced.

SMILES strings stand for the structures. Several values for one entry are separate records, joined by “and”; a condition that tells them apart may be missing. Identical values can stand only once. Activity calls are given as the source filed them.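 How the source made its calls, unless noted: active means compounds whose cell count with miR-34 switched on is under 0.7 times the count with it off; inactive means the rest.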

Chain of NAD(+) hydrolase SARM1 (Homo sapiens) (Q6SZW1 whole entry, looked up, the tested form may be a part): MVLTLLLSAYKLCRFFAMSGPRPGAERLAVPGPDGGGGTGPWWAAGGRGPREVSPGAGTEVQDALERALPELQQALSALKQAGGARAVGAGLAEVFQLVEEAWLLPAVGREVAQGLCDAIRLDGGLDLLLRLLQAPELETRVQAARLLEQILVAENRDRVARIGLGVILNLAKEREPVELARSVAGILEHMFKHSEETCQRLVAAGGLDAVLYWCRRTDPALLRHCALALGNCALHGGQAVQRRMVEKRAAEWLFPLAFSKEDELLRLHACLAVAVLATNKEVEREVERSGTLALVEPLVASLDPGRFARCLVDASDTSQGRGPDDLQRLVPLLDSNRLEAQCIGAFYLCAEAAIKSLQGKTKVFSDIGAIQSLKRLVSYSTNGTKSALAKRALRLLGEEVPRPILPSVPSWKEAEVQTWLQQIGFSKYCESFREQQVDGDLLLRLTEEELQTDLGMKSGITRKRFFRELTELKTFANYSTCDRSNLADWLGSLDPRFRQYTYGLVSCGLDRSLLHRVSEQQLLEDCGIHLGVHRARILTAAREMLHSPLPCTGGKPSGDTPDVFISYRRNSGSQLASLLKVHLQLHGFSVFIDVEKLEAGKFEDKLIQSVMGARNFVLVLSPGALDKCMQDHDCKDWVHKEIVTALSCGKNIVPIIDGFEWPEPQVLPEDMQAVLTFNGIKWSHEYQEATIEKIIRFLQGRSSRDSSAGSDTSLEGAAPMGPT
Chain of Mitogen-activated protein kinase 7 (Homo sapiens) (Q13164 whole entry, looked up, the tested form may be a part): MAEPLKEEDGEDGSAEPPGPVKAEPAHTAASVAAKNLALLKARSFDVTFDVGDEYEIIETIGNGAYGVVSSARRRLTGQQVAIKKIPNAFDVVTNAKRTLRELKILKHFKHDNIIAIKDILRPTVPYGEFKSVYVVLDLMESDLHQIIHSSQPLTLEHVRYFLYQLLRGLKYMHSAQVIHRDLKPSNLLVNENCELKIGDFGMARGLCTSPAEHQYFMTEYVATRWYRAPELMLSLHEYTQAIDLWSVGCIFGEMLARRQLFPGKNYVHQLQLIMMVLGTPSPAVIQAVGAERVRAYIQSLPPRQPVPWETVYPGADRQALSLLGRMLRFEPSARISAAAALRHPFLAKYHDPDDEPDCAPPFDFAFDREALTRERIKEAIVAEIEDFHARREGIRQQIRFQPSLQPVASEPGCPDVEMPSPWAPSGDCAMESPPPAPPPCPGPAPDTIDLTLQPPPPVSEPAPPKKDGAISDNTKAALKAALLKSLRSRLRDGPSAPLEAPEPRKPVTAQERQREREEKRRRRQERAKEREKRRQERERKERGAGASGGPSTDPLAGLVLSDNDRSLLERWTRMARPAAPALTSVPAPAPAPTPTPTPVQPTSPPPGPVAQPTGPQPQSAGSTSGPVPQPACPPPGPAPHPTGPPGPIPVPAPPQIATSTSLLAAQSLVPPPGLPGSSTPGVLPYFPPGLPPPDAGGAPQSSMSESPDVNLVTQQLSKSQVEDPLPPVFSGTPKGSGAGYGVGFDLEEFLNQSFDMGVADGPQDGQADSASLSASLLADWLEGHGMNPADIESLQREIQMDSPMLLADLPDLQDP

With `CCc1cc2c(s1)-n1c(C)nnc1CN=C2c1ccccc1Cl`, the figures for the fold change in assay [1] (stronger effect = lower value) and in assay [1] (setting [8]) were 0.948 (inactive) and 0.493, respectively. Further, the figures for the cell count in assay [1] (setting [9]) and in assay [1] (setting [10]) were 8260 and 8710, respectively. Besides, the z-score in assay [2] (setting [11]) is -0.248 (inactive); in assay [2] (setting [12]), -0.187.

Broadly, the viability is a read-out of living cells in per cent, often relative to untreated cells. Consider `CC(Cc1ccccc1)NCCC(c1ccccc1)c1ccccc1` (centres undefined), for which the survival in assay [3] is 2.25 (inactive). Moreover, the parasite load remaining in assay [4] is 54.7% (inactive). Besides, in assay [4], the viability was 77.6%. The results for the fold change in assay [1] (stronger effect = lower value) and in assay [1] (setting [8]) were 1.36 (inactive) and 0.226, respectively. For the same compound, the cell count in assay [1] (setting [9]) came out at 3500; in assay [1] (setting [10]) it was 2580. For the same compound, the z-score in assay [2] (setting [11]) was -0.835 (inactive) and -1.25 (inactive); in assay [2] (setting [12]), -0.134 and -0.319; in assay [5], -2.66 (inactive).

With `Cc1nc(-c2ccccn2)nc(NCCc2ccccc2)c1Cl`, the figures for the fold change in assay [1] (stronger effect = lower value) and in assay [1] (setting [8]) were 0.975 (inactive) and 0.693, respectively. For the same compound, the cell count in assay [1] (setting [9]) was found to be 3090; in assay [1] (setting [10]) it was 3170. In addition, the z-score in assay [2] (setting [11]) was -0.0148; in assay [2] (setting [12]), 3.58; in assay [5], -2.29 (inactive).

Turning to `c1cc2c(cc1C1OC[C@H]3C(c4ccc5c(c4)OCO5)OC[C@H]13)OCO2` (some centres undefined), the figures for the fold change in assay [1] (setting [13]) and in assay [1] (setting [8]) were 0.925 (inactive) and 0.861, respectively. In addition, the figures for the cell count in assay [1] (setting [9]) and in assay [1] (setting [10]) were 8900 and 9620, respectively. In addition, the results for the z-score in assay [2] (setting [11]) and in assay [2] (setting [12]) were -0.349 (inactive) and 0.747, respectively.

For `C[C@]12CC[C@@H]3[C@@H](CC[C@@]45O[C@@H]4C(O)=C(C#N)C[C@]35C)[C@@H]1CCC2O` (some centres undefined), the fold change was 0.917 (inactive) in assay [1] (stronger effect = lower value) and 0.921 in assay [1] (setting [8]). Moreover, the cell count in assay [1] (setting [9]) was 7740; in assay [1] (setting [10]), 8440. For the same compound, the z-score is -0.378 (inactive) in assay [2] (setting [11]) and 0.316 in assay [2] (setting [12]).

For the compound `CC(=O)O[C@@]12CO[C@@H]1CC(O)[C@@]1(C)C(=O)C(O)C3=C(C)C(O)C[C@@](O)(C(OC(=O)c4ccccc4)[C@H]21)C3(C)C` (some centres undefined), the fold change in assay [1] (setting [13]) is 1 (inactive); in assay [1] (setting [8]), 0.634. Besides, the cell count in assay [1] (setting [9]) and in assay [1] (setting [10]) was 6370 throughout. For the same compound, the z-score in assay [2] (setting [11]) is -0.382 (inactive); in assay [2] (setting [12]), 1.02.

As for `CN1C[C@H](C(=O)N[C@]2(C)O[C@@]3(O)[C@@H]4CCCN4C(=O)[C@H](Cc4ccccc4)N3C2=O)C=C2c3cccc4[nH]cc(c34)C[C@H]21`, the parasite load remaining in assay [4] was 33.4% (inactive). Moreover, the viability in assay [4] came to 106%. In addition, the figures for the fold change in assay [1] (stronger effect = lower value) and in assay [1] (setting [8]) were 0.866 (inactive) and 1.34, respectively. Besides, the cell count in assay [1] (setting [9]) worked out at 8820; in assay [1] (setting [10]) it was 10200. Besides, the figures for the z-score in assay [2] (setting [11]), in assay [2] (setting [12]) and in assay [5] were -0.409 (inactive), -0.32 and 1.08 (inactive), respectively. For the same compound, in assay [6], the remaining NAD was 10 nM (inactive). Moreover, in assay [7], the luciferase signal was 80 AU (inactive).

Regarding `CC[C@@]1(O)C(=O)OCc2c1cc1n(c2=O)Cc2cc3c(O)cccc3nc2-1`, the parasite load remaining in assay [4] was 25.4% (inactive). Besides, the viability in assay [4] is 34%. Moreover, the fold change was 0.938 (inactive) and 1.02 (inactive) in assay [1] (stronger effect = lower value); 0.873 and 1 in assay [1] (setting [8]). Also, the cell count in assay [1] (setting [9]) is 1030 and 1460; in assay [1] (setting [10]), 1100 and 1430. For the same compound, the figures for the z-score in assay [2] (setting [11]), in assay [2] (setting [12]) and in assay [5] were -1.16 (inactive), -0.93 and -2.13 (inactive), respectively.

As for `CCCCC(C#N)(Cn1cncn1)c1ccc(Cl)cc1` (centres undefined), in assay [4], the parasite load remaining is 18.9% (inactive). The viability in assay [4] stood at 67.5%. Also, the fold change in assay [1] (stronger effect = lower value) was 0.938 (inactive); in assay [1] (setting [8]), 1.46. Also, the cell count in assay [1] (setting [9]) is 9220; in assay [1] (setting [10]) it was 9830. Moreover, the z-score in assay [2] (setting [11]) was 0.49 (inactive); in assay [2] (setting [12]) it was -0.243; in assay [5], 0.815 (inactive).

In the case of `C[C@]12CCC(=O)C(O)=C1CC[C@@H]1[C@H]2CC[C@]2(C)C(=O)CC[C@@H]12`, the fold change in assay [1] (stronger effect = lower value) was 0.879 (inactive); in assay [1] (setting [8]) it was 0.764. Besides, the cell count is 8100 in assay [1] (setting [9]) and 9210 in assay [1] (setting [10]). The z-score in assay [2] (setting [11]) was -0.345 (inactive); in assay [2] (setting [12]) it was 0.332.

For `C=CCN1CC[C@]23c4c5ccc(O)c4O[C@H]2C(=O)CC[C@@]3(O)C1C5`, the fold change in assay [1] (stronger effect = lower value) is 0.942 (inactive); in assay [1] (setting [8]) it was 1.73. Besides, the cell count in assay [1] (setting [9]) was 7860; in assay [1] (setting [10]), 8350. The z-score was 0.0762 (inactive) in assay [2] (setting [11]) and -0.34 in assay [2] (setting [12]).

Take `CCCC(=O)OCC[N+](C)(C)C`: the parasite load remaining in assay [4] was 42.8% (inactive). Moreover, in assay [4], the viability amounted to 107%. Further, the fold change was 0.934 (inactive) in assay [1] (stronger effect = lower value) and 0.999 in assay [1] (setting [8]). Also, the cell count in assay [1] (setting [9]) worked out at 10000; in assay [1] (setting [10]), 10700. The z-score is 0.357 (inactive) in assay [2] (setting [11]), 0.101 in assay [2] (setting [12]) and 0.43 (inactive) in assay [5].

`C=CC(C)(C)c1cc2cc3c(cc2oc1=O)OC(C(C)(C)O)C3` (centres undefined): the fold change was 0.846 (inactive) in assay [1] (setting [13]) and 0.587 in assay [1] (setting [8]). The figures for the cell count in assay [1] (setting [9]) and in assay [1] (setting [10]) were 5210 and 6170, respectively. In addition, the z-score was -1.27 (inactive) in assay [2] (setting [11]), 0.752 in assay [2] (setting [12]) and -2.66 (inactive) in assay [5].

In the case of `Oc1ccc2c3c1O[C@H]1c4oc5ccccc5c4C[C@@]4(O)[C@@H](C2)N(CC2CC2)CC[C@]314`, in assay [4], the parasite load remaining was 33.1% (inactive). In addition, in assay [4], the viability was 94%. Also, the figures for the fold change in assay [1] (stronger effect = lower value) and in assay [1] (setting [8]) were 0.915 (inactive) and 0.462, respectively. For the same compound, the cell count is 9980 in assay [1] (setting [9]) and 10900 in assay [1] (setting [10]). The z-score in assay [2] (setting [11]) was -0.602 (inactive); in assay [2] (setting [12]), 0.281; in assay [5], -0.095 (inactive).

With `CC(C)(c1ccccc1)c1ccc(O)cc1`, the values for the fold change in assay [1] (stronger effect = lower value) and in assay [1] (setting [8]) were 0.897 (inactive) and 0.637, respectively. For the same compound, the values for the cell count in assay [1] (setting [9]) and in assay [1] (setting [10]) were 8850 and 9870, respectively. The z-score in assay [2] (setting [11]) was 0.409 (inactive); in assay [2] (setting [12]), -0.32; in assay [5], 0.62 (inactive).

In the case of `C=CCN1CC[C@]23c4c5ccc(O)c4O[C@H]2/C(=N/N=C2\CC[C@@]4(O)[C@H]6Cc7ccc(O)c8c7[C@@]4(CCN6CC=C)[C@H]2O8)CC[C@@]3(O)[C@H]1C5`, in assay [4], the parasite load remaining was 8.58% (inactive). The viability in assay [4] was 59%. The fold change in assay [1] (stronger effect = lower value) was 0.791 (inactive); in assay [1] (setting [8]), 1.27. Moreover, the cell count in assay [1] (setting [9]) is 7760; in assay [1] (setting [10]) it was 9820. Besides, the z-score was -0.547 (inactive) in assay [2] (setting [11]), -0.931 in assay [2] (setting [12]) and -1.6 (inactive) in assay [5].

As to `Cc1ccc(C(C)Nc2ncnc3sccc23)cn1` (centres undefined), the results for the fold change in assay [1] (setting [13]) and in assay [1] (setting [8]) were 0.921 (inactive) and 1.09, respectively. The cell count in assay [1] (setting [9]) stood at 5250; in assay [1] (setting [10]), 5700. Moreover, the z-score in assay [2] (setting [11]) is -0.723 (inactive); in assay [2] (setting [12]), -0.439; in assay [5], -0.4 (inactive).

Turning to `Oc1ccc(C2(c3ccc(O)cc3)CCCCC2)cc1`, the results for the fold change in assay [1] (stronger effect = lower value) and in assay [1] (setting [8]) were 0.911 (inactive) and 0.41, respectively. The cell count was found to be 7610 in assay [1] (setting [9]) and 8350 in assay [1] (setting [10]). Further, the z-score in assay [2] (setting [11]) was -0.617 (inactive); in assay [2] (setting [12]) it was -0.22; in assay [5], -1.9 (inactive).

Turning to `N#Cc1cnn(-c2ccc(Cl)cc2)c1N`, the fold change in assay [1] (stronger effect = lower value) is 0.852 (inactive); in assay [1] (setting [8]), 1.03. The figures for the cell count in assay [1] (setting [9]) and in assay [1] (setting [10]) were 8030 and 9420, respectively. Also, the z-score is -0.167 (inactive) in assay [2] (setting [11]), -0.085 in assay [2] (setting [12]) and 0.29 (inactive) in assay [5].
